Several values for one entry are separate records, joined by “and”; a condition that tells them apart may be missing. Identical values can stand only once. Results filed as inconclusive are left out. Activity calls are given as the source filed them. Unless noted, calls come from the whole dose curve; as a rule, active = well fitted curve in the direction sought with a large enough effect; inconclusive = small, poorly fitted or top-dose-only effect, or another doubt; inactive = no such curve, though single readings can be large; an effect the other way counts as inactive or inconclusive.
Legend:
[1] = Cell Viability - HepG2 (AID 433; calls by dose curve;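 note: potency is the fitted concentration of half-maximal effect; cells exposed to compound for 40 hours; potency for ATP loss meaning cytotoxicity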); settings: qHTS
In short: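 ATP luminescence (CellTiter-Glo) after 40 h compound exposure, 37 °C, HepG2, 1500 cells/well, complete medium. Normalized: DMSO = basal, 100 uM tamoxifen = 100% inhibition. AC50 via standard Hill equation.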

[2] = Cell Viability - MRC5 (AID 434; calls by dose curve;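 note: potency is the fitted concentration of half-maximal effect; cells exposed to compound for 40 hours at 37 °C; potency reflects cytotoxicity seen as loss of intracellular ATP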); settings: MRC5 lung fibroblast viability, qHTS
In short: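 AC50 values come from Hill-equation fits of intracellular ATP loss, measured by CellTiter-Glo luminescence. Normal lung fibroblasts (MRC5) had 40 hr compound treatment at 37 C, normalized between DMSO and 100 uM tamoxifen.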

[3] = Cell Viability - SK-N-SH (AID 435; calls by dose curve; note: potency is the fitted concentration of half-maximal effect); settings: SK-N-SH neuroblastoma cell viability qHTS
In short: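 CellTiter-Glo ATP luminescence, 20 min RT read; cells pre-plated 5 hr, compound 40 hr at 37 °C, 1500 cells/well, complete medium. Normalized DMSO = 0, 100 uM tamoxifen = 100% inhibition; Hill-fit AC50.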

[4] = Cell Viability - HUV-EC-C (AID 542); settings: HUV-EC-C endothelial cell viability, qHTS; series mostly up to 92.2 µM;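 note: cells exposed to compound for 40 hours; % is set by controls: 0 for no effect and ±100 for the full control effect; nearly all actives have a fitted effect of over 35% in size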
In short: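 Luminescent ATP read-out (CellTiter-Glo, 20 min room temperature) after 40 hr compound treatment of HUV-EC-C cells at 37 °C. Concentration-response data fitted with the standard Hill equation to give AC50; tamoxifen and doxorubicin served as positive controls.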

[5] = Cell Viability - Renal Proximal Tubule (AID 545); settings: renal proximal tubule cells viability; at 91.7 µM (top of the series), primary cells of rat origin unless noted;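 note: cells exposed to compound for 40 hours; nearly all actives have a fitted effect of over 40% in size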
In short: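 Rat kidney proximal tubule cells, freshly isolated; 1000 cells/well, 5 hr settle, compound 40 hr 37 °C. CellTiter-Glo 20 min RT, luminescence read. AC50 by standard Hill fit.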

[6] = Cell Viability - Mesenchymal (AID 546); settings: mesenchymal cells viability, qHTS; series mostly up to 91.7 µM;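 note: cells exposed to compound for 40 hours before reading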
In short: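 CellTiter-Glo luminescence (intracellular ATP, 20 min room temperature) after 40 hr compound exposure at 37 °C of 1000 glomerulus-derived human kidney mesenchymal cells/well; AC50 values obtained by fitting qHTS concentration-response data to the Hill equation.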

[7] = Cellular Toxicity (caspase-3) Jurkat (AID 655); settings: Jurkat caspase-3 activation, luminescence, DMSO = 0%, tamoxifen = 100%; at 92.2 µM (top of the series);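 note: cells exposed to compound for 16 h at 37 °C before reading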
In short: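 Luminescent caspase-3/7 readout (aminoluciferin substrate cleavage) in human T-cell leukemia Jurkat cells after 16 hr compound exposure. Concentration-response normalized to DMSO and 100 uM tamoxifen; AC50 by standard Hill equation.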

[8] = Cellular Toxicity (caspase-3) HUV-EC-C (AID 656); settings: HUV-EC-C cells, caspase-3 activation (apoptosis), vehicle = 0, 100 µM tamoxifen = 100%; series mostly up to 92.2 µM
In short: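 Luminescent caspase-3/7 activation (aminoluciferin substrate cleavage) in HUV-EC-C cells after 16 hr compound exposure, 37°C. Signal normalized to DMSO basal and 100 uM tamoxifen as 100%; AC50 from concentration-response fitted with the Hill equation.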

[9] = Cellular Toxicity (caspase-3) SHSY5Y (AID 657); settings: SH-SY5Y caspase-3 activation, DMSO zero, 10 µM staurosporine = 100%; series mostly up to 91.7 µM
In short: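 Luminescent caspase-3/7 readout (aminoluciferin release) in SH-SY5Y cells after 16 h compound exposure in complete medium. Activity scaled between DMSO basal and 10 uM staurosporine as 100%; concentration-response fitted to Hill equation for AC50.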

[10] = Cellular Toxicity (caspase-3) BJ (AID 658); settings: BJ fibroblasts, luminescence, normalized: DMSO 0%, staurosporine 100%; series mostly up to 91.7 µM
In short: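 Caspase-Glo 3/7 luminescence, read 1 hr after reagent at room temperature, in normal BJ fibroblasts exposed 16 hours at 37 °C. AC50 values from Hill-equation concentration-response, scaled between DMSO basal and 10 uM staurosporine as 100%.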

[11] = Cellular Toxicity (caspase-3) MRC-5 (AID 659); settings: MRC-5 cells, luminescence, normalized: DMSO 0%, 10 µM staurosporine 100%; series mostly up to 91.7 µM
In short: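 Luminescent Caspase-Glo 3/7 read-out (1 h, room temperature) after a 16 h, 37 °C compound exposure of MRC-5 lung fibroblasts at 1500 cells/well. Concentration-response AC50 from Hill equation; 0% DMSO, 100% 10 uM staurosporine.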

[12] = Cellular Toxicity (caspase-3) Mesangial (AID 660); settings: mesangial cells, normalized: DMSO 0%, 100 µM tamoxifen 100%; series mostly up to 91.7 µM;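 note: combined caspase 3 and 7 activity read by Caspase-Glo luminescence; cells exposed to compound for 16 h before the caspase read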
In short: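 Luminescent Caspase-Glo 3/7 readout (aminoluciferin substrate cleavage, 20 min RT) after 16 h compound exposure at 37 °C of normal human mesangial cells. Signal increase normalized between DMSO basal and 100 uM tamoxifen; Hill-equation AC50.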

[13] = Cellular Toxicity (caspase-3) SK-N-SH (AID 661); settings: SK-N-SH caspase-3 activation, qHTS, DMSO as zero, staurosporine as full; series mostly up to 91.7 µM
In short: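 Luminescent Caspase-Glo 3/7 read-out after 16 hr compound exposure of SK-N-SH neuroblastoma cells at 37 °C. Signal increase normalized to DMSO (basal) and 10 uM staurosporine (100%); AC50 from Hill equation fits of qHTS concentration-response data.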

[14] = Cellular Toxicity (caspase-3) H-4-II-E (AID 663); settings: H-4-II-E rat hepatoma, scaled: DMSO 0%, 100 µM tamoxifen 100%; series mostly up to 92.2 µM;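 note: cells exposed to compound for 16 hr before readout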
In short: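 Caspase 3/7 activation measured by luminescent aminoluciferin substrate cleavage after 16 hr compound treatment of H-4-II-E cells in complete medium. Increase normalized between DMSO (basal) and 100 uM tamoxifen (100%); Hill-equation AC50 from concentration-response.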

[15] = Cellular Toxicity (caspase-3) Renal Proximal Tubule (AID 667); settings: renal proximal tubule cells; at 91.7 µM (top of the series), primary cells freshly taken from rat, solvent-only wells 0%, staurosporine 100% unless noted;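 note: cells exposed to compound for 16 hours at 37 °C before detection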
In short: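 Luminescent caspase 3/7 signal from peptide-aminoluciferin cleavage measures apoptosis in freshly isolated rat kidney proximal tubule cells after 16 h compound exposure. Concentration-response data are normalized to DMSO and 10 uM staurosporine, and AC50 values come from Hill equation fits.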

[16] = MultiTox-Fluor Cytotoxicity Assay - LYMP1-001 - Dead Cells (AID 946); settings: LYMP1-001 lymphoblastoid cells, dead-cell protease fluorescence; series mostly up to 92.2 µM
In short: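 Cytotoxicity as increased dead-cell protease fluorescence (bis-AAF-R110, 485/520 nm), read 60 min after MultiTox-Fluor reagent. Human lymphoblastoid line exposed 16 h; Hill-fitted AC50, with DMSO as 0% and 15 uM tetraoctylammonium bromide as 100%.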

[17] = Cell Viability - LYMP1-002 - Assay at 16 hr (AID 948); settings: LYMP1-002 lymphoblastoid cell viability; series mostly up to 92.2 µM;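 note: 0% = DMSO alone and full effect = 92 µM tetraoctylammonium bromide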
In short: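 LYMP1-002 human lymphoblastoid cells, 2500/well; 5 hr 37 C; cpd 16 hr 37 C; CellTiter-Glo 30 min RT; luminescence (ATP). Concentration-response, Hill-fit AC50. Pos ctrl tetraoctylammonium bromide.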

[18] = MultiTox-Fluor Cytotoxicity Assay - LYMP1-003 - Dead Cells (AID 961); settings: LYMP1-003 lymphoblastoid cells, dead-cell protease fluorescence; series mostly up to 92.2 µM; note: nearly all actives have a fitted effect of over 70% in size
In short: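 Dead-cell protease release, detected as bis-AAF-R110 fluorescence at 485/520 nm, was measured in LYMP1-003 cells after 16 h compound treatment at 37 C. AC50 values came from Hill-modeled qHTS curves normalized to DMSO (0%) and 15 uM tetraoctylammonium bromide (100%).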

[19] = qHTS assay for cell viability of HEK293 cells (AID 743288); settings: ATP luminescence (CellTiter-Glo), 18 h; max response: stronger effect = lower value; note: % is set by controls: 0 for no effect and ±100 for the full control effect; nearly all actives have a fitted effect of over 50% in size
In short: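 ATP luminescence (CellTiter-Glo) reports metabolically competent cell number after parental HEK293 cells, 2,000/well, were treated with DMSO-dissolved compounds for 18 h at 37 C; reagent incubation 30 min, room temperature.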

[20] = qHTS assay for cell viability of the p53RE-bla HCT-116 cell line (AID 743292); settings: p53RE-bla HCT-116 viability, ATP luminescence, 16 h; series mostly up to 95 µM; note: % is set by controls: 0 for no effect and ±100 for the full control effect; nearly all actives have a fitted effect of over 55% in size
In short: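 Compound-exposed HCT-116 (p53RE-bla) cells, 4,000 per well, were kept 16 h at 37 C following a 5 h preincubation. Cell number was estimated from total ATP by CellTiter-Glo luminescence read after 30 min at room temperature.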

COC1=CC(=O)O[C@@H](/C=C/c2ccc3c(c2)OCO3)C1
inactive: Potency [1] > 92 µM | Potency [2] > 92 µM | Potency [3] > 92 µM | Potency [4] | activity change, negative = cytotoxicity [5] -14.1% | outcome [6] | caspase-3 activation [7] -10% | outcome [8] | outcome [9] | outcome [10] | outcome [11] | outcome [12] | outcome [13] | outcome [14] | caspase-3 activation [15] -22.8% | Potency [16] | Potency [17] | Potency [18] | max response [19] -22% | Potency [20]

CC(C)(c1ccccc1)c1ccc(O)cc1
inactive: Potency [1] > 92 µM | Potency [2] > 92 µM | Potency [3] > 92 µM | Potency [4] | activity change, negative = cytotoxicity [5] -9.32% | outcome [6] | caspase-3 activation [7] 11.6% | outcome [8] | outcome [9] | outcome [10] | outcome [11] | outcome [12] | outcome [13] | outcome [14] | caspase-3 activation [15] 4.59% | Potency [16] | Potency [17] | Potency [18] | max response [19] -13.3% and 1.83% | Potency [20]

CCCCOCCOP(=O)(OCCOCCCC)OCCOCCCC
inactive: Potency [1] > 92 µM | Potency [2] > 92 µM | Potency [3] > 92 µM | Potency [4] | activity change, negative = cytotoxicity [5] 5.24% [at 91.7 µM] | outcome [6] | caspase-3 activation [7] 1.12% | outcome [8] | outcome [9] | outcome [10] | outcome [11] | outcome [12] | outcome [13] | outcome [14] | caspase-3 activation [15] -4.16% [at 91.7 µM] | Potency [16] | Potency [17] | Potency [18] | max response [19] -5.77% and -12.8% | Potency [20]

N#CCCCl
inactive: Potency [1] > 92 µM | Potency [2] > 92 µM | Potency [3] > 92 µM | Potency [4] | activity change, negative = cytotoxicity [5] 1.51% and -5.91% | outcome [6] | caspase-3 activation [7] -0.233% and -1.87% | outcome [8] | outcome [9] | outcome [10] | outcome [11] | outcome [12] | outcome [13] | outcome [14] | caspase-3 activation [15] -13% and 8.86% | Potency [16] | Potency [17] | Potency [18] | max response [19] -10.6% and 0.832% | Potency [20]

Nc1ccc(Br)cc1
inactive: Potency [1] > 92 µM | Potency [2] > 92 µM | Potency [3] > 92 µM | Potency [4] | activity change, negative = cytotoxicity [5] -3.48% | outcome [6] | caspase-3 activation [7] 5.03% | outcome [8] | outcome [9] | outcome [10] | outcome [11] | outcome [12] | outcome [13] | outcome [14] | caspase-3 activation [15] -0.502% | Potency [16] | Potency [17] | Potency [18] | max response [19] -7.62% | Potency [20]

CCOP(=S)(OCC)SCSC(C)(C)C
inactive: Potency [1] > 92 µM | Potency [2] > 92 µM | Potency [3] > 92 µM | Potency [4] | activity change, negative = cytotoxicity [5] 1.14% | outcome [6] | caspase-3 activation [7] -0.764% | outcome [8] | outcome [9] | outcome [10] | outcome [11] | outcome [12] | outcome [13] | outcome [14] | caspase-3 activation [15] -0.898% | Potency [16] | Potency [17] | Potency [18] | max response [19] -9.58% and -1.13% | Potency [20]

Nc1c(Cl)c(Cl)nc(C(=O)O)c1Cl
inactive: Potency [1] > 92 µM | Potency [2] > 92 µM | Potency [3] > 92 µM | Potency [4] | activity change, negative = cytotoxicity [5] -10.2% | outcome [6] | caspase-3 activation [7] 0.643% | outcome [8] | outcome [9] | outcome [10] | outcome [11] | outcome [12] | outcome [13] | outcome [14] | caspase-3 activation [15] -0.472% | Potency [16] | Potency [17] | Potency [18] | max response [19] -0.605% and -10.4% and -8.99% | Potency [20]

O=C=NC1CCCCC1
inactive: Potency [1] > 92 µM | Potency [2] > 92 µM | Potency [3] > 92 µM | Potency [4] | activity change, negative = cytotoxicity [5] -5.86% and -0.993% | outcome [6] | caspase-3 activation [7] -0.599% and -1.26% | outcome [8] | outcome [9] | outcome [10] | outcome [11] | outcome [12] | outcome [13] | outcome [14] | caspase-3 activation [15] 5.04% and -5.65% | Potency [16] | Potency [17] | Potency [18] | max response [19] -2.8% and 0.863% | Potency [20]

CCCC(=O)Cl
inactive: Potency [1] > 92 µM | Potency [2] > 92 µM | Potency [3] > 92 µM | Potency [4] | activity change, negative = cytotoxicity [5] 0.416% | outcome [6] | caspase-3 activation [7] -0.695% | outcome [8] | outcome [9] | outcome [10] | outcome [11] | outcome [12] | outcome [13] | outcome [14] | caspase-3 activation [15] 6.16% | Potency [16] | Potency [17] | Potency [18] | max response [19] 0.489% | Potency [20]
